Consider 6 compounds from the supplement of paper PMC13380429.

Unmarked numbers belong to inactive results.

The test relates to Vero E6 infected with SARS-CoV-2. Put plainly: SARS-CoV-2 infection rate relative to infected DMSO; higher = more infection, active = 60 or less. To be noted: 24 h.
As for `CN(C)[C@@H]1C(O)=C(C(N)=O)C(=O)[C@@]2(O)C(O)=C3C(=O)c4c(O)cccc4[C@@](C)(O)[C@H]3[C@H](O)[C@@H]12` [oxytetracycline] (10 µM), the SARS-CoV-2 infection rate was 106%.

Turning to `CN[C@H]1C(=O)N[C@@H]2Cc3ccc(cc3)Oc3cc4cc(c3O[C@@H]3O[C@H](C(=O)O)[C@@H](O)[C@H](O)[C@H]3NC(=O)CCCCCCCCC(C)C)Oc3ccc(cc3Cl)[C@@H](O)[C@@H]3NC(=O)[C@H](NC(=O)[C@@H]4NC(=O)[C@@H](NC2=O)c2cc(cc(O)c2Cl)Oc2cc1ccc2O)c1ccc(O)c(c1)-c1c(O[C@H]2O[C@H](CO)[C@@H](O)[C@H](O)[C@@H]2O)cc(O)cc1[C@@H](C(=O)NCCCN(C)C)NC3=O` [dalbavancin] (10 µM), the SARS-CoV-2 infection rate was 113%. To `CC(C)=CCc1c(O)cc(O)c2c(=O)c(O)c(-c3ccc(C(F)(F)F)cc3)oc12` (0.833333 µM) belongs 104%; to `O=C(c1cccc(Cl)c1F)N1CCN(Cc2cccc(Nc3nccs3)n2)CC1` (0.833333 µM), 107%; to `NS(=O)(=O)c1nn2cc(-c3ccccc3)nc2s1` (10 µM), 97.5%. For `O=C(O)c1cccnc1` [niacin] (10 µM) the value was 102%.
